Where a name gives a salt, the structure may show the parent alone. ± gives the standard deviation of the averaged measurements.
Tested on: E. coli TESEC Mtb DapB
Assay: growth (OD600 after 10 h); higher = more growth (less inhibition)
Conditions: arabinose induction (level): High; compound 0.1 mM; raw OD600 reference: median of DMSO wells […], cell-free background 0.041
Protocol: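 TESEC E. coli strains in which the native enzyme is deleted and replaced by arabinose-inducible Mtb Asd, DapB, CysH or TrpD, each grown in its selective medium. Strains were screened against the Prestwick library at 0.1 mM and 1% DMSO in 384-well format at low and high arabinose induction. Growth is read as OD600 after 10 h in triplicate.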

SMILES	growth
C#C[C@]1(OC(C)=O)CC[C@H]2[C@@H]3CCC4=CC(=NO)CC[C@@H]4[C@H]3CC[C@@]21CC (mixture of isomers) [Norgestimate]	0.126 ± 0.0075
CO[C@H]1C[C@H](O[C@H]2[C@H](C)[C@@H](O[C@@H]3O[C@H](C)C[C@H](N(C)C)[C@H]3OC(C)=O)[C@@H](C)C[C@@]3(CO3)C(=O)[C@H](C)[C@@H](OC(C)=O)[C@@H](C)[C@@H](C)OC(=O)[C@@H]2C)O[C@@H](C)[C@@H]1OC(C)=O [Troleandomycin]	0.165 ± 0.0054
CCCCC(CC)CN1CN(CC(CC)CCCC)CC(C)(N)C1 (stereo not given) [Hexetidine]	0.218 ± 0.018
C=C[C@H]1CN2CC[C@H]1C[C@@H]2[C@@H](O)c1ccnc2ccc(OC)cc12 [Quinidine hydrochloride monohydrate]	0.198 ± 0.0064
O=C1Cc2cc(CCN3CCN(c4nsc5ccccc45)CC3)c(Cl)cc2N1 [Ziprasidone  Hydrochloride]	0.222 ± 0.027
CC[C@H]1OC(=O)[C@H](C)[C@@H](O[C@H]2C[C@@](C)(OC)[C@@H](O)[C@H](C)O2)[C@H](C)[C@@H](O[C@@H]2O[C@H](C)C[C@H](N(C)C)[C@H]2O)[C@](C)(O)C[C@@H](C)[C@@H]2N[C@@H](COCCOC)O[C@H]([C@H]2C)[C@]1(C)O [Dirithromycin]	0.0519 ± 0.0012
CC(C)/N=c1\cc2n(-c3ccc(Cl)cc3)c3ccccc3nc-2cc1Nc1ccc(Cl)cc1 [Clofazimine]	0.248 ± 0.023
Clc1cnccn1 [2-Chloropyrazine]	0.231 ± 0.013
COc1cc([C@@H]2c3cc4c(cc3[C@@H](O[C@@H]3O[C@@H]5CO[C@@H](C)O[C@H]5[C@H](O)[C@H]3O)[C@H]3COC(=O)[C@H]23)OCO4)cc(OC)c1O [Etoposide]	0.113 ± 0.0098
C#C[C@]1(O)CC[C@H]2[C@@H]3CCc4cc(OC)ccc4[C@H]3CC[C@@]21C [Ethynylestradiol 3-methyl ether]	0.204 ± 0.031
Cc1nc2ccccn2c(=O)c1CCN1CCC(C(=O)c2ccc(F)cc2)CC1 [Pirenperone]	0.223 ± 0.0088
Cc1ccc2c(c1)c1c3n2CCNC3CCC1 (stereo not given) [Pirlindole mesylate]	0.18 ± 0.0019
O=C(O)/C=C/c1ccc(Cn2ccnc2)cc1 [Ozagrel hydrochloride]	0.176 ± 0.0061
Nc1ccn([C@H]2CC[C@@H](CO)O2)c(=O)n1 [Zalcitabine]	0.204 ± 0.015
COc1cc2c(cc1OC)C(=O)C(CC1CCN(Cc3ccccc3)CC1)C2 (stereo not given) [Donepezil hydrochloride]	0.167 ± 0.021
Clc1cccc(Cl)c1NC1=NCCN1 [Clonidine hydrochloride]	0.195 ± 0.012
NS(=O)(=O)c1cc(C2(O)NC(=O)c3ccccc32)ccc1Cl (stereo not given) [Chlorthalidone]	0.205 ± 0.016
CN1CCN(CCCN2c3ccccc3Sc3ccc(S(=O)(=O)N(C)C)cc32)CC1 [Thioproperazine dimesylate]	0.2 ± 0.024
CCCc1nc2c(C)cc(-c3nc4ccccc4n3C)cc2n1Cc1ccc(-c2ccccc2C(=O)O)cc1 [Telmisartan]	0.273 ± 0.0084
C[C@@H](O)[C@H]1C(=O)N2C(C(=O)O)=C(S[C@@H]3CN[C@H](C(=O)N(C)C)C3)[C@H](C)[C@H]12 [Meropenem]	0.135 ± 0.0089

Same assay, conditions: arabinose induction (level): Low; compound 0.1 mM; raw OD600 reference: median of DMSO wells 0.227, cell-free background 0.041

SMILES	growth
C#C[C@]1(OC(C)=O)CC[C@H]2[C@@H]3CCC4=CC(=NO)CC[C@@H]4[C@H]3CC[C@@]21CC (mixture of isomers) [Norgestimate]	0.0826 ± 0.025
CO[C@H]1C[C@H](O[C@H]2[C@H](C)[C@@H](O[C@@H]3O[C@H](C)C[C@H](N(C)C)[C@H]3OC(C)=O)[C@@H](C)C[C@@]3(CO3)C(=O)[C@H](C)[C@@H](OC(C)=O)[C@@H](C)[C@@H](C)OC(=O)[C@@H]2C)O[C@@H](C)[C@@H]1OC(C)=O [Troleandomycin]	0.156 ± 0.0093
CCCCC(CC)CN1CN(CC(CC)CCCC)CC(C)(N)C1 (stereo not given) [Hexetidine]	0.225 ± 0.033
C=C[C@H]1CN2CC[C@H]1C[C@@H]2[C@@H](O)c1ccnc2ccc(OC)cc12 [Quinidine hydrochloride monohydrate]	0.229 ± 0.034
O=C1Cc2cc(CCN3CCN(c4nsc5ccccc45)CC3)c(Cl)cc2N1 [Ziprasidone  Hydrochloride]	0.308 ± 0.076
CC[C@H]1OC(=O)[C@H](C)[C@@H](O[C@H]2C[C@@](C)(OC)[C@@H](O)[C@H](C)O2)[C@H](C)[C@@H](O[C@@H]2O[C@H](C)C[C@H](N(C)C)[C@H]2O)[C@](C)(O)C[C@@H](C)[C@@H]2N[C@@H](COCCOC)O[C@H]([C@H]2C)[C@]1(C)O [Dirithromycin]	0.052 ± 0.00061
CC(C)/N=c1\cc2n(-c3ccc(Cl)cc3)c3ccccc3nc-2cc1Nc1ccc(Cl)cc1 [Clofazimine]	0.261 ± 0.012
Clc1cnccn1 [2-Chloropyrazine]	0.254 ± 0.025
COc1cc([C@@H]2c3cc4c(cc3[C@@H](O[C@@H]3O[C@@H]5CO[C@@H](C)O[C@H]5[C@H](O)[C@H]3O)[C@H]3COC(=O)[C@H]23)OCO4)cc(OC)c1O [Etoposide]	0.0846 ± 0.011
C#C[C@]1(O)CC[C@H]2[C@@H]3CCc4cc(OC)ccc4[C@H]3CC[C@@]21C [Ethynylestradiol 3-methyl ether]	0.226 ± 0.025
Cc1nc2ccccn2c(=O)c1CCN1CCC(C(=O)c2ccc(F)cc2)CC1 [Pirenperone]	0.23 ± 0.037
Cc1ccc2c(c1)c1c3n2CCNC3CCC1 (stereo not given) [Pirlindole mesylate]	0.201 ± 0.024
O=C(O)/C=C/c1ccc(Cn2ccnc2)cc1 [Ozagrel hydrochloride]	0.207 ± 0.023
Nc1ccn([C@H]2CC[C@@H](CO)O2)c(=O)n1 [Zalcitabine]	0.24 ± 0.04
COc1cc2c(cc1OC)C(=O)C(CC1CCN(Cc3ccccc3)CC1)C2 (stereo not given) [Donepezil hydrochloride]	0.199 ± 0.039
Clc1cccc(Cl)c1NC1=NCCN1 [Clonidine hydrochloride]	0.26 ± 0.034
NS(=O)(=O)c1cc(C2(O)NC(=O)c3ccccc32)ccc1Cl (stereo not given) [Chlorthalidone]	0.208 ± 0.017
CN1CCN(CCCN2c3ccccc3Sc3ccc(S(=O)(=O)N(C)C)cc32)CC1 [Thioproperazine dimesylate]	0.249 ± 0.0047
CCCc1nc2c(C)cc(-c3nc4ccccc4n3C)cc2n1Cc1ccc(-c2ccccc2C(=O)O)cc1 [Telmisartan]	0.307 ± 0.039
C[C@@H](O)[C@H]1C(=O)N2C(C(=O)O)=C(S[C@@H]3CN[C@H](C(=O)N(C)C)C3)[C@H](C)[C@H]12 [Meropenem]	0.169 ± 0.013

Reference: the supplement of paper PMC9262897, “Low-cost anti-mycobacterial drug discovery using engineered E. coli” (Nature Communications, 2022)
